Reference: PubChem BioAssay AID1159580 (chemical genetic matrix, 2015)
The whole screen tested about 5,500 compounds, of which about 2,000 (36%) were called active. Another 18% or so got no clear call; they are omitted. No stated cut-off is given here; in the data, active means normalized growth mostly below about 0.91 (no sharp cut-off); inconclusive means no clear call, values can overlap the other calls; inactive means mostly above about 0.92. The list shows a part of the results.

Assay: chemical genetic growth profiling, strain panel (AID 1159580);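 further: tested at 20 µM; growth read once vehicle control cultures reached saturation at 30 °C; 1 = growth at the plate median or of vehicle wells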
Settings: growth OD

Measured: normalized growth

COc1c2occc2cc2ccc(=O)oc12
inactive: S. cerevisiae deletion strains, locus YJR075W, strain HOC1, stronger effect = lower value 0.976 | S. cerevisiae deletion strains, locus YKL009W, strain mrt4, stronger effect = lower value 0.909 | S. cerevisiae deletion strains, locus YKL068W, stronger effect = lower value 0.996 | S. cerevisiae deletion strains, locus YKL085W, strain MDH1 (second series), stronger effect = lower value 1 | S. cerevisiae deletion strains, locus YKL085W, strain MDH1, stronger effect = lower value 1 | S. cerevisiae deletion strains, locus YKL160W, strain elf1, stronger effect = lower value 0.948 | S. cerevisiae deletion strains, locus YKL190W, strain CNB1, stronger effect = lower value 0.979 | S. cerevisiae deletion strains, locus YKR026C, strain gcn3, stronger effect = lower value 0.983 | S. cerevisiae deletion strains, locus YKR091W, strain srl3, stronger effect = lower value 0.982 | S. cerevisiae deletion strains, locus YLL026W, stronger effect = lower value 0.973 | S. cerevisiae deletion strains, locus YLL041C, strain sdh2, stronger effect = lower value 0.981 | S. cerevisiae deletion strains, locus YLR027C, strain aat2, stronger effect = lower value 0.952 | S. cerevisiae deletion strains, locus YLR039C, strain RIC1, stronger effect = lower value 0.851 | S. cerevisiae deletion strains, locus YLR058C, strain SHM2, stronger effect = lower value 0.988 | S. cerevisiae deletion strains, locus YLR102C, strain apc9, stronger effect = lower value 0.986 | S. cerevisiae deletion strains, locus YLR113W, strain HOG1, stronger effect = lower value 1.08 | S. cerevisiae deletion strains, locus YLR258W, strain gsy2, stronger effect = lower value 0.945 | S. cerevisiae deletion strains, locus YLR262C, strain YPT6 (second series), stronger effect = lower value 0.955 | S. cerevisiae deletion strains, locus YLR262C, strain YPT6, stronger effect = lower value 0.91 | S. cerevisiae deletion strains, locus YLR268W, strain sec22, stronger effect = lower value 0.93 | S. cerevisiae deletion strains, locus YLR330W, strain CHS5, stronger effect = lower value 0.991 | S. cerevisiae deletion strains, locus YLR342W, strain FKS1 (second series), stronger effect = lower value 0.971 | S. cerevisiae deletion strains, locus YLR342W, strain FKS1, stronger effect = lower value 0.965 | S. cerevisiae deletion strains, locus YLR357W, strain rsc2, stronger effect = lower value 1.01 | S. cerevisiae deletion strains, locus YLR370C, strain arc18, stronger effect = lower value 0.914 | S. cerevisiae deletion strains, locus YLR371W, strain rom2, stronger effect = lower value 0.969 | S. cerevisiae deletion strains, locus YLR384C, strain iki3, stronger effect = lower value 0.963 | S. cerevisiae deletion strains, locus YLR418C, strain cdc73, stronger effect = lower value 0.95 | S. cerevisiae deletion strains, locus YML016C, strain PPZ1, stronger effect = lower value 0.987 | S. cerevisiae deletion strains, locus YML124C, strain tub3, stronger effect = lower value 0.996 | S. cerevisiae deletion strains, locus YMR058W, strain fet3, stronger effect = lower value 0.927 | S. cerevisiae deletion strains, locus YMR078C, strain ctf18, stronger effect = lower value 0.974 | S. cerevisiae deletion strains, locus YMR125W, strain sto1, stronger effect = lower value 1.01 | S. cerevisiae deletion strains, locus YMR129W, stronger effect = lower value 0.99 | S. cerevisiae deletion strains, locus YMR205C, strain PFK2, stronger effect = lower value 0.941 | S. cerevisiae deletion strains, locus YMR223W, strain ubp8, stronger effect = lower value 0.924 | S. cerevisiae deletion strains, locus YMR231W, strain pep5, stronger effect = lower value 0.989 | S. cerevisiae deletion strains, locus YMR263W, strain SAP30, stronger effect = lower value 0.942 | S. cerevisiae deletion strains, locus YMR307W, strain GAS1, stronger effect = lower value 0.949 | S. cerevisiae deletion strains, locus YNL067W, strain RPL9B, stronger effect = lower value 0.939 | S. cerevisiae deletion strains, locus YNL071W, strain lat1, stronger effect = lower value 0.947 | S. cerevisiae deletion strains, locus YNL128W, strain TEP1, stronger effect = lower value 0.962 | S. cerevisiae deletion strains, locus YNL153C, strain GIM3, stronger effect = lower value 0.983 | S. cerevisiae deletion strains, locus YNL183C, strain NPR1, stronger effect = lower value 0.971 | S. cerevisiae deletion strains, locus YNL233W, strain BNI4, stronger effect = lower value 0.944 | S. cerevisiae deletion strains, locus YNL248C, strain rpa49, stronger effect = lower value 0.901 | S. cerevisiae deletion strains, locus YNL250W, strain rad50, stronger effect = lower value 0.968 | S. cerevisiae deletion strains, locus YNL271C, strain bni1, stronger effect = lower value 0.983 | S. cerevisiae deletion strains, locus YNL298W, strain CLA4, stronger effect = lower value 0.933 | S. cerevisiae deletion strains, locus YNL322C, strain KRE1, stronger effect = lower value 1 | S. cerevisiae deletion strains, locus YNR049C, strain mso1, stronger effect = lower value 0.962 | S. cerevisiae deletion strains, locus YNR052C, strain pop2, stronger effect = lower value 0.978 | S. cerevisiae deletion strains, locus YOL006C, strain TOP1, stronger effect = lower value 0.79 | S. cerevisiae deletion strains, locus YOL012C, strain htz1 0.845 | S. cerevisiae deletion strains, locus YOL147C, strain pex11, stronger effect = lower value 0.982 | S. cerevisiae deletion strains, locus YOR001W, strain rrp6, stronger effect = lower value 0.958 | S. cerevisiae deletion strains, locus YOR061W, strain CKA2, stronger effect = lower value 0.99 | S. cerevisiae deletion strains, locus YOR069W, strain VPS5, stronger effect = lower value 0.991 | S. cerevisiae deletion strains, locus YOR070C, strain gyp1, stronger effect = lower value 0.956 | S. cerevisiae deletion strains, locus YOR080W, strain dia2, stronger effect = lower value 0.95 | S. cerevisiae deletion strains, locus YOR083W, strain WHI5, stronger effect = lower value 0.914 | S. cerevisiae deletion strains, locus YOR136W, strain idh2, stronger effect = lower value 0.974 | S. cerevisiae deletion strains, locus YOR144C, strain elg1, stronger effect = lower value 0.97 | S. cerevisiae deletion strains, locus YOR231W, strain MKK1, stronger effect = lower value 1.01 | S. cerevisiae deletion strains, locus YOR265W, strain rbl2, stronger effect = lower value 0.963 | S. cerevisiae deletion strains, locus YOR270C, strain vph1, stronger effect = lower value 0.83 | S. cerevisiae deletion strains, locus YOR316C, strain cot1, stronger effect = lower value 1 | S. cerevisiae deletion strains, locus YPL051W, strain arl3, stronger effect = lower value 0.939 | S. cerevisiae deletion strains, locus YPL055C, strain LGE1, stronger effect = lower value 0.938 | S. cerevisiae deletion strains, locus YPL078C, strain atp4, stronger effect = lower value 0.964 | S. cerevisiae deletion strains, locus YPL106C, strain sse1, stronger effect = lower value 0.899 | S. cerevisiae deletion strains, locus YPL240C, strain hsp82, stronger effect = lower value 0.965 | S. cerevisiae deletion strains, locus YPL241C, strain CIN2, stronger effect = lower value 0.959 | S. cerevisiae deletion strains, locus YPL256C, strain CLN2, stronger effect = lower value 1.1 | S. cerevisiae deletion strains, locus YPR119W, strain clb2, stronger effect = lower value 0.998 | S. cerevisiae deletion strains, locus YPR141C, strain kar3, stronger effect = lower value 1.02 | S. cerevisiae deletion strains, locus YPR163C, strain tif3, stronger effect = lower value 0.983 | S. cerevisiae deletion strains, locus YPR167C, strain met16, stronger effect = lower value 1.01 | S. cerevisiae deletion strains, strain wtn01, stronger effect = lower value 0.966 | S. cerevisiae strains, strain wild type, stronger effect = lower value 1
active: S. cerevisiae deletion strains, locus YKR001C, strain vps1, stronger effect = lower value 0.863 | S. cerevisiae deletion strains, locus YLL001W, strain dnm1, stronger effect = lower value 0.874 | S. cerevisiae deletion strains, locus YLR221C, strain rsa3, stronger effect = lower value 0.891 | S. cerevisiae deletion strains, locus YLR320W, strain mms22, stronger effect = lower value 0.833 | S. cerevisiae deletion strains, locus YML032C, strain rad52, stronger effect = lower value 0.876 | S. cerevisiae deletion strains, locus YML120C, strain ndi1, stronger effect = lower value 0.866 | S. cerevisiae deletion strains, locus YNL209W, strain ssb2, stronger effect = lower value 0.923 | S. cerevisiae deletion strains, locus YNL307C, strain MCK1, stronger effect = lower value 0.88 | S. cerevisiae deletion strains, locus YNL322C, strain KRE1 (second series), stronger effect = lower value 0.763 | S. cerevisiae deletion strains, locus YOR106W, strain vam3, stronger effect = lower value 0.701 | S. cerevisiae deletion strains, locus YOR184W, strain ser1, stronger effect = lower value 0.859 | S. cerevisiae deletion strains, locus YOR290C, strain snf2, stronger effect = lower value 0.856
